High-throughput results from PubChem BioAssay.
KCNQ2 pot = enhances the rat KCNQ2 potassium channel; O88943; CHO-K1 KCNQ2, FluxOR thallium flux fluorescence; stronger effect = higher value; B-score at 10 µM; actives 0.54% (n = 310,000);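 active means fluorescence ratio B-score at least 3 SD of library B-scores, with initial fluorescence B-score within 3 of them, cut at about 5.3 in these data; same plate scores as AID 2156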;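 further: B-score of peak minus minimum over baseline fluorescence ratio after K+ and Tl+ stimulus; positive B-score means potentiation of KCNQ2 with more thallium influx and brighter signal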
KCNQ2 inh = blocks the rat KCNQ2 potassium channel | O88943 | CHO-K1 KCNQ2, FluxOR thallium flux, 20 min; stronger effect = lower value | B-score at 10 µM | actives 1.1% (n = 310,000);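 active means fluorescence ratio B-score at most minus 3 library SDs, with starting brightness B-score within 2 library SDs, cut at about -5.5 in these data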
Kir21 conf inh = confirmation of mouse Kir2.1 potassium channel inhibitors; Tl flux remaining, % of negative control (stronger effect = lower value), % at 10 µM; actives 41% (n = 2,300); AID 2032; shares compounds with KCNQ2 pot; Kir2.1-expressing cells, FluxOR thallium flux fluorescence; stronger effect = lower value;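 active means Primary-screen hit whose thallium flux fell at least 3 control SD below untreated wells in both duplicates, with normal baseline fluorescence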
HEK293 ctr = alters thallium flux in parental HEK293 cells, Kir2.1 counter-screen | shares compounds with KCNQ2 pot | FluxOR signal as % of negative control (100 = no effect), % at 10 µM | FluxOR thallium flux fluorescence; 0% = unstimulated blank wells | actives 19% (n = 2,300);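 active means dye signal at least 3 control SD above or below untreated wells in both duplicates, raw fluorescence within 3, either direction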;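 further: percent is based on the flux ratio of peak minus minimum fluorescence over baseline F0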
CHO-K1 Tl ctr = alters thallium flux in parental CHO-K1 cells, KCNQ2 counter-screen; shares compounds with KCNQ2 pot; FluxOR thallium flux fluorescence; zero = vehicle mean+3SD, 100% = vehicle-minus-blank window; activity increase over 3SD of controls, % at 10 µM; actives 43% (n = 1,200); AID 2282;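 active means signal rise of at least 3 SD above the untreated control mean, in both duplicate wells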;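 further: counter screen of KCNQ2 potentiator hits so any rise reflects channel-independent effects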
KCNQ1 sel pot = selectivity of KCNQ2 potentiators: effect on human KCNQ1. shares compounds with KCNQ2 pot. CHO KCNQ1 stable, FluxOR thallium flux fluorescence; beyond 3SD, as % of vehicle-control signal. activation over 3SD threshold, % at 10 µM. actives 28% (n = 1,200). AID 2283;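 active means fluorescence ratio rise of at least 3 SD of vehicle wells above their mean, in both replicate wells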
KCNQ2 pot confirm = rat KCNQ2 channel potentiator confirmation | CHO-KCNQ2 cells, FluxOR thallium flux fluorescence | potentiation, less the hit threshold, % at 10 µM | shares compounds with KCNQ2 pot | actives 68% (n = 1,200) | AID 2287;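 active means fluorescence ratio rising 3 SD or more over the vehicle control mean in both replicates, plus primary screen hit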;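 further: peak minus minimum thallium fluorescence divided by baseline after K/Tl stimulus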
Kir2-1 sel = mouse Kir2.1 off-target activity of KCNQ2 potentiators | activity over 3SD threshold, % at 10 µM | shares compounds with KCNQ2 pot | actives 2% (n = 1,200) | HEK293 Kir2.1, FluxOR thallium flux fluorescence | AID 2345;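 active means fluorescence ratio rise of at least 3 SD above the vehicle-control mean, seen in both replicates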
KCNQ2 W236L MoA = potentiates the retigabine-insensitive rat KCNQ2 W236L mutant channel; shares compounds with KCNQ2 pot; CHO KCNQ2-W236L, automated patch clamp current; current increase over 3SD of negative controls (%), stronger effect = higher value, % at 25 µM; actives 10% (n = 940);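 active means current increase at least 3 SD of the untreated controls above them in both duplicate recordings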
Each line names hits and unclear results; the compound was inactive in the other large screens (follow-up assays come after a bar, where shown). Most compounds without a hit are left out; they make up all but 1.6% or so of the library.

O=C(Cc1ccccc1)Nc1nc(=O)c2ccccc2s1	none
COc1ccc(-c2csc(NC(=S)NC(=O)c3ccco3)n2)cc1Br	KCNQ2 pot 5.68 | Kir21 conf inh inactive | HEK293 ctr inactive | CHO-K1 Tl ctr 29.7 | KCNQ1 sel pot 22.1 | KCNQ2 pot confirm inactive | Kir2-1 sel inactive
Cc1ccc(Nc2nc(N)nc(CN3CCN(c4ccccc4)CC3)n2)cc1Cl	none (no result: KCNQ2 pot)
CCn1c(=O)c(=O)n(CC)c2cc(S(=O)(=O)Nc3cc(C)ccc3C)ccc21	none
O=C(NCCNC(=O)c1ccco1)c1ccc(Cl)c(Cl)c1	none
CC(CCc1ccc(O)cc1)NC1c2ccccc2-c2ccccc21 (centres undefined)	none | Kir21 conf inh 33.0% | HEK293 ctr inactive
COc1cc(CNCCc2ccccc2)cc(Br)c1OCC(=O)Nc1ccccc1C	KCNQ2 inh -7.11 | Kir21 conf inh 55.0% | HEK293 ctr inactive
COc1ccc(-c2nc(CS(=O)(=O)CC(=O)NCc3cccc(OC)c3OC)c(C)o2)cc1	none (no result: KCNQ2 pot)
c1ccc(-c2onc(-c3ccco3)c2-c2ccc3[nH]ccc3c2)cc1	none (no result: KCNQ2 pot)
COc1ccc(CCNc2ccc(C(CC(N)=O)NC(=O)c3cc(OC)ccc3OC)cc2[N+](=O)[O-])cc1 (centres undefined)	none
C[C@@H](C(=O)NCCc1ccccc1F)N1C(=O)N2CCc3c([nH]c4ccccc34)[C@@]2(C)C1=O	none (no result: KCNQ2 pot)
Clc1cccc(-c2nc(NCCCN3CCOCC3)c3ccccc3n2)c1	none (no result: KCNQ2 pot)
O=C(/C=C/c1ccccc1O)c1ccco1	none (no result: KCNQ2 pot)
N/C(=N\OC(=O)c1ccc(Cl)cc1)c1[nH]ncc1Br	none (no result: KCNQ2 pot)
Nc1c(-c2ccccc2Cl)cnn1-c1cccc([N+](=O)[O-])c1	KCNQ2 pot 5.3 | Kir21 conf inh inactive | HEK293 ctr 127% | CHO-K1 Tl ctr inactive | KCNQ1 sel pot inactive | KCNQ2 pot confirm 2.3 | Kir2-1 sel inactive | KCNQ2 W236L MoA inactive
Cc1cccc(NC(=O)C(=O)NNC(=O)c2ccc(C(C)(C)C)cc2)c1	KCNQ2 pot 16.3 | Kir21 conf inh inactive | HEK293 ctr inactive | CHO-K1 Tl ctr 22.5 | KCNQ1 sel pot 4.1 | KCNQ2 pot confirm 44.1 | Kir2-1 sel inactive | KCNQ2 W236L MoA inactive
CC1(C)CCc2cc(-c3ccn(S(=O)(=O)c4ccccc4Cl)n3)ccc2O1	KCNQ2 pot 19 | Kir21 conf inh inactive | HEK293 ctr inactive | CHO-K1 Tl ctr 4.6 | KCNQ1 sel pot inactive | KCNQ2 pot confirm 39 | Kir2-1 sel inactive | KCNQ2 W236L MoA 3.0%
CCc1ccc(NS(=O)(=O)c2ccc3c(c2)CCN3C(=O)CCC(=O)O)cc1	none (no result: KCNQ2 pot)
O=C(Cc1ccccc1)Nc1cccc(N2CCCC2)c1	KCNQ2 pot 6 | Kir21 conf inh inactive | HEK293 ctr inactive | CHO-K1 Tl ctr inactive | KCNQ1 sel pot inactive | KCNQ2 pot confirm 21 | Kir2-1 sel inactive | KCNQ2 W236L MoA 0.1%
CC1CCN(c2ccccc2NC(=S)NC(=O)c2ccco2)CC1	KCNQ2 pot 5.86 | Kir21 conf inh inactive | HEK293 ctr inactive | CHO-K1 Tl ctr inactive | KCNQ1 sel pot inactive | KCNQ2 pot confirm inactive | Kir2-1 sel inactive
CCOc1ccc(-n2cc(-c3ccccc3)c3c(=O)[nH]cnc32)cc1	none
CCCCCCc1cc2cc(S(=O)(=O)c3ccc(Cl)cc3)c(=O)oc2cc1O	none
COc1cccc(-c2cc3nc(-c4ccccc4)cc(N4CCCC(O)C4)n3n2)c1 (centres undefined)	none (no result: KCNQ2 pot)
CC(/C=N\NC(=O)c1ccc2c(c1)OCO2)c1ccccc1 (centres undefined)	none
Cc1ccc2c(c1)CCCN2C(=O)CSc1ccccc1	none (no result: KCNQ2 pot)
CC(C)Cc1csc(NC(=O)c2ccc(Br)cc2)c1C(=O)O	KCNQ2 pot 6.1 | Kir21 conf inh inactive | HEK293 ctr 126% | CHO-K1 Tl ctr 6.1 | KCNQ1 sel pot 16 | KCNQ2 pot confirm 18 | Kir2-1 sel inactive | KCNQ2 W236L MoA inactive
Cc1ccc(C)c(Cn2c3ccccc3c3cnn(CC(=O)NCc4ccccn4)c(=O)c32)c1	none
